B1: GCTT (dsDNA)
DNA 1: GCTATCTAGTGCTCAGTACGCACTGGCTTAGGAAACTTCTGGCAGGACCAGGTCATGAGATCGGAAGAGCACACGTCTGAACTCCAGTCA
DNA 2: TGACTGGAGTTCAGACGTGTGCTCTTCCGATCTCATGACCTGGTCCTGCCAGAAGTTTCCTAAGCCAGTGCGTACTGAGCACTAGATAGC
RNA: AAUUUCUACUCUUGUAGAUAGGAAACUUCUGGCAGGACC
B2: TATT (dsDNA)
DNA 1: GCTATCTAGTGCTCAGTACGCACTGTATTAGGAAACTTCTGGCAGGACCAGGTCATGAGATCGGAAGAGCACACGTCTGAACTCCAGTCA
DNA 2: TGACTGGAGTTCAGACGTGTGCTCTTCCGATCTCATGACCTGGTCCTGCCAGAAGTTTCCTAATACAGTGCGTACTGAGCACTAGATAGC
RNA: AAUUUCUACUCUUGUAGAUAGGAAACUUCUGGCAGGACC
B3: TCAA (dsDNA)
DNA 1: GCTATCTAGTGCTCAGTACGCACTGTCAAAGGAAACTTCTGGCAGGACCAGGTCATGAGATCGGAAGAGCACACGTCTGAACTCCAGTCA
DNA 2: TGACTGGAGTTCAGACGTGTGCTCTTCCGATCTCATGACCTGGTCCTGCCAGAAGTTTCCTTTGACAGTGCGTACTGAGCACTAGATAGC
RNA: AAUUUCUACUCUUGUAGAUAGGAAACUUCUGGCAGGACC
B4: GGGA (dsDNA)
DNA 1: GCTATCTAGTGCTCAGTACGCACTGGGGAAGGAAACTTCTGGCAGGACCAGGTCATGAGATCGGAAGAGCACACGTCTGAACTCCAGTCA
DNA 2: TGACTGGAGTTCAGACGTGTGCTCTTCCGATCTCATGACCTGGTCCTGCCAGAAGTTTCCTTCCCCAGTGCGTACTGAGCACTAGATAGC
RNA: AAUUUCUACUCUUGUAGAUAGGAAACUUCUGGCAGGACC
B5: TCAC (dsDNA)
DNA 1: GCTATCTAGTGCTCAGTACGCACTGTCACAGGAAACTTCTGGCAGGACCAGGTCATGAGATCGGAAGAGCACACGTCTGAACTCCAGTCA
DNA 2: TGACTGGAGTTCAGACGTGTGCTCTTCCGATCTCATGACCTGGTCCTGCCAGAAGTTTCCTGTGACAGTGCGTACTGAGCACTAGATAGC
RNA: AAUUUCUACUCUUGUAGAUAGGAAACUUCUGGCAGGACC
B6: GTCT (dsDNA)
DNA 1: GCTATCTAGTGCTCAGTACGCACTGGTCTAGGAAACTTCTGGCAGGACCAGGTCATGAGATCGGAAGAGCACACGTCTGAACTCCAGTCA
DNA 2: TGACTGGAGTTCAGACGTGTGCTCTTCCGATCTCATGACCTGGTCCTGCCAGAAGTTTCCTAGACCAGTGCGTACTGAGCACTAGATAGC
RNA: AAUUUCUACUCUUGUAGAUAGGAAACUUCUGGCAGGACC
B7: GTGA (dsDNA)
DNA 1: GCTATCTAGTGCTCAGTACGCACTGGTGAAGGAAACTTCTGGCAGGACCAGGTCATGAGATCGGAAGAGCACACGTCTGAACTCCAGTCA
DNA 2: TGACTGGAGTTCAGACGTGTGCTCTTCCGATCTCATGACCTGGTCCTGCCAGAAGTTTCCTTCACCAGTGCGTACTGAGCACTAGATAGC
RNA: AAUUUCUACUCUUGUAGAUAGGAAACUUCUGGCAGGACC
B8: GGTC (dsDNA)
DNA 1: GCTATCTAGTGCTCAGTACGCACTGGGTCAGGAAACTTCTGGCAGGACCAGGTCATGAGATCGGAAGAGCACACGTCTGAACTCCAGTCA
DNA 2: TGACTGGAGTTCAGACGTGTGCTCTTCCGATCTCATGACCTGGTCCTGCCAGAAGTTTCCTGACCCAGTGCGTACTGAGCACTAGATAGC
RNA: AAUUUCUACUCUUGUAGAUAGGAAACUUCUGGCAGGACC
B9: TCCG (dsDNA)
DNA 1: GCTATCTAGTGCTCAGTACGCACTGTCCGAGGAAACTTCTGGCAGGACCAGGTCATGAGATCGGAAGAGCACACGTCTGAACTCCAGTCA
DNA 2: TGACTGGAGTTCAGACGTGTGCTCTTCCGATCTCATGACCTGGTCCTGCCAGAAGTTTCCTCGGACAGTGCGTACTGAGCACTAGATAGC
RNA: AAUUUCUACUCUUGUAGAUAGGAAACUUCUGGCAGGACC
B10: GGTT (dsDNA)
DNA 1: GCTATCTAGTGCTCAGTACGCACTGGGTTAGGAAACTTCTGGCAGGACCAGGTCATGAGATCGGAAGAGCACACGTCTGAACTCCAGTCA
DNA 2: TGACTGGAGTTCAGACGTGTGCTCTTCCGATCTCATGACCTGGTCCTGCCAGAAGTTTCCTAACCCAGTGCGTACTGAGCACTAGATAGC
RNA: AAUUUCUACUCUUGUAGAUAGGAAACUUCUGGCAGGACC
B11: TCCA (dsDNA)
DNA 1: GCTATCTAGTGCTCAGTACGCACTGTCCAAGGAAACTTCTGGCAGGACCAGGTCATGAGATCGGAAGAGCACACGTCTGAACTCCAGTCA
DNA 2: TGACTGGAGTTCAGACGTGTGCTCTTCCGATCTCATGACCTGGTCCTGCCAGAAGTTTCCTTGGACAGTGCGTACTGAGCACTAGATAGC
RNA: AAUUUCUACUCUUGUAGAUAGGAAACUUCUGGCAGGACC
B12: TAGA (dsDNA)
DNA 1: GCTATCTAGTGCTCAGTACGCACTGTAGAAGGAAACTTCTGGCAGGACCAGGTCATGAGATCGGAAGAGCACACGTCTGAACTCCAGTCA
DNA 2: TGACTGGAGTTCAGACGTGTGCTCTTCCGATCTCATGACCTGGTCCTGCCAGAAGTTTCCTTCTACAGTGCGTACTGAGCACTAGATAGC
RNA: AAUUUCUACUCUUGUAGAUAGGAAACUUCUGGCAGGACC
B13: TAAA (dsDNA)
DNA 1: GCTATCTAGTGCTCAGTACGCACTGTAAAAGGAAACTTCTGGCAGGACCAGGTCATGAGATCGGAAGAGCACACGTCTGAACTCCAGTCA
DNA 2: TGACTGGAGTTCAGACGTGTGCTCTTCCGATCTCATGACCTGGTCCTGCCAGAAGTTTCCTTTTACAGTGCGTACTGAGCACTAGATAGC
RNA: AAUUUCUACUCUUGUAGAUAGGAAACUUCUGGCAGGACC
B14: GTGT (dsDNA)
DNA 1: GCTATCTAGTGCTCAGTACGCACTGGTGTAGGAAACTTCTGGCAGGACCAGGTCATGAGATCGGAAGAGCACACGTCTGAACTCCAGTCA
DNA 2: TGACTGGAGTTCAGACGTGTGCTCTTCCGATCTCATGACCTGGTCCTGCCAGAAGTTTCCTACACCAGTGCGTACTGAGCACTAGATAGC
RNA: AAUUUCUACUCUUGUAGAUAGGAAACUUCUGGCAGGACC
B15: GGTA (dsDNA)
DNA 1: GCTATCTAGTGCTCAGTACGCACTGGGTAAGGAAACTTCTGGCAGGACCAGGTCATGAGATCGGAAGAGCACACGTCTGAACTCCAGTCA
DNA 2: TGACTGGAGTTCAGACGTGTGCTCTTCCGATCTCATGACCTGGTCCTGCCAGAAGTTTCCTTACCCAGTGCGTACTGAGCACTAGATAGC
RNA: AAUUUCUACUCUUGUAGAUAGGAAACUUCUGGCAGGACC

The target of the first experiment is dAsCas12a Ultra (Acidaminococcus sp., UniProt U2UMQ6 1-1307, M537R;F870L;D908A;E993A;D1235A). The experiment is described as follows: Spec-seq (native PAGE EMSA with sequencing of bound and unbound); 25 mM Tris-HCl pH 7.4, 150 mM KCl, 5 mM MgCl2, 10% glycerol, 1 mM DTT, 40 ng/uL salmon sperm DNA; 400 nM Cas12a, 480 nM crRNA, 50 nM library, 37 C 1 h; native PAGE at room temperature; high values mean tight binding. The note with it: protein: recombinant.
B1: the binding signal was -8.74 lnKA.
On the same count and under the same terms, the figure for B2 is -8.42 lnKA; for B3 it is -8.83 lnKA.
As for B4, the binding signal is -8.93 lnKA.
For the molecule B5, the binding signal was -8.33 lnKA.
On to B6, for which the binding signal was -8.79 lnKA.
As for B7, the binding signal is -7.93 lnKA.
Still for that read-out and setting: the figure for B8 is -8.4 lnKA; for B9 it is -7.52 lnKA; for B10 it is -8.59 lnKA.
B11: the binding signal is -7.24 lnKA.
With B12, the binding signal is -8.98 lnKA.
B13: the binding signal is -8.83 lnKA.
Consider B14, for which the binding signal is -8.66 lnKA.
On to B15, for which the binding signal is -7.78 lnKA.

A further experiment addresses dAsCas12a E174R (Acidaminococcus sp., UniProt U2UMQ6 1-1307, E174R;D908A;E993A;D1235A). The description is as above. Conditions: protein: recombinant.
In the case of B1, the binding signal is -8.39 lnKA.
Turning to B2, the binding signal was -8.04 lnKA.
For B6, the binding signal was -8.88 lnKA.
As to B7, the binding signal is -8.87 lnKA.
As to B8, the binding signal was -8.96 lnKA.
B9: the binding signal is -7.89 lnKA.
As to B10, the binding signal was -8.64 lnKA.
Consider B11, for which the binding signal is -6.64 lnKA.
Consider B14, for which the binding signal was -8.98 lnKA.
For B15, the binding signal is -8.41 lnKA.

The target in another experiment is dAsCas12a S542R (Acidaminococcus sp., UniProt U2UMQ6 1-1307, S542R;D908A;E993A;D1235A). Described as above. Conditions: protein: recombinant.
For the molecule B1, the binding signal was -8.31 lnKA.
For B2, the binding signal is -7.99 lnKA.
For the molecule B3, the binding signal is -7.68 lnKA.
The same measure, in the same setting: the figure for B4 is -8.02 lnKA; for B5 it is -7.5 lnKA; for B6 it is -7.55 lnKA.
B7: the binding signal is -7.67 lnKA.
In the case of B8, the binding signal was -8.74 lnKA.
On to B9, for which the binding signal was -3.6 lnKA.
Turning to B10, the binding signal is -8.19 lnKA.
For the molecule B11, the binding signal is -3.52 lnKA.
On to B12, for which the binding signal was -8.65 lnKA.
On to B13, for which the binding signal was -8.25 lnKA.
B14: the binding signal is -8.04 lnKA.
On the same count and under the same terms, the figure for B15 is -7.66 lnKA.

Another experiment addresses d-enCas12a (Acidaminococcus sp., UniProt U2UMQ6 1-1307, E174R;S542R;K548R;D908A;E993A;D1235A). The experiment is described as above. The note with it: protein: recombinant.
On to B1, for which the binding signal was -5.83 lnKA.
Consider B2, for which the binding signal is -3.27 lnKA.
Consider B3, for which the binding signal was -5.65 lnKA.
For the molecule B4, the binding signal was -5.68 lnKA.
The same measure, in the same setting: the figure for B5 is -5.3 lnKA; for B6 it is -4.02 lnKA; for B7 it is -5.45 lnKA.
With B8, the binding signal was -3.44 lnKA.
Still for that read-out and setting: the figure for B9 is -3.12 lnKA; for B10 it is -5.45 lnKA.
Same read-out and setting: the figure for B11 is -2.15 lnKA.
Consider B12, for which the binding signal is -5.31 lnKA.
As to B13, the binding signal is -5.38 lnKA.
On to B14, for which the binding signal was -5.78 lnKA.
The same measure, in the same setting: the figure for B15 is -3.21 lnKA.

In another experiment the target is d-enCas12a-Ultra (Acidaminococcus sp., UniProt U2UMQ6 1-1307, E174R;S542R;K548R;M537R;F870L;D908A;E993A;D1235A). The experiment is described as above. The note with it: protein: recombinant.
Turning to B1, the binding signal was -3.16 lnKA.
On the same count and under the same terms, the figure for B2 is -1.25 lnKA.
Same read-out and setting: the figure for B3 is -3.39 lnKA; for B4 it is -3.47 lnKA; for B5 it is -3 lnKA.
As for B6, the binding signal is -0.927 lnKA.
As to B7, the binding signal was -3.14 lnKA.
For B8, the binding signal was -0.971 lnKA.
Still for that read-out and setting: the figure for B9 is -0.639 lnKA; for B10 it is -2.7 lnKA; for B11 it is -0.457 lnKA.
On to B12, for which the binding signal is -3.33 lnKA.
On to B13, for which the binding signal was -3.04 lnKA.
For the molecule B14, the binding signal was -3.14 lnKA.
In the case of B15, the binding signal is -0.816 lnKA.

Values taken from article PMC8222333, “AsCas12a ultra nuclease facilitates the rapid generation of therapeutic cell medicines”.
